Laboratory results: the supplement of paper PMC8728848
The sample as a whole holds a higher share of the strongest signals than the screen did.

Columns and labels:
Assay in all cases: glycan array binding signal (z-score within array); higher = stronger binding
Settings in all cases: glycan notation: IUPAC condensed, linker removed
[1] = molecular target: Fuc(a1-2)Gal(b1-3)GlcNAc(b1-2)Man(a1-3)[Fuc(a1-2)Gal(b1-3)GlcNAc(b1-2)Man(a1-6)]Man(b1-4)GlcNAc(b1-4)GlcNAc
How it was run: (§1)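 From the Consortium for Functional Glycomics database, 3228 arrays were curated, keeping only those whose protein sequence was available. Binding is given as a within-array Z-score averaged across arrays sharing a protein sequence and across linkers. Negative Z-scores can be read as non-binding.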

[2] = molecular target: Fuc(a1-2)Gal(b1-3)GlcNAc(b1-3)[Fuc(a1-2)Gal(b1-3)GlcNAc(b1-6)]GalNAc
How it was run: as §1

[3] = molecular target: Fuc(a1-2)Gal(b1-4)GlcNAc(b1-3)Gal(b1-4)GlcNAc(b1-2)Man(a1-3)[Fuc(a1-2)Gal(b1-4)GlcNAc(b1-3)Gal(b1-4)GlcNAc(b1-2)Man(a1-6)]Man(b1-4)GlcNAc(b1-4)GlcNAc
How it was run: as §1

[4] = molecular target: Fuc(a1-2)Gal(b1-4)GlcNAc(b1-3)[Fuc(a1-2)Gal(b1-4)GlcNAc(b1-6)]GalNAc
How it was run: as §1

[5] = molecular target: Fuc(a1-2)Gal(b1-4)GlcNAc6S
How it was run: as §1

[6] = molecular target: Fuc(a1-2)Gal6S(b1-3)GlcNAc6S
How it was run: as §1

[7] = molecular target: Fuc(a1-2)[GalNAc(a1-3)]Gal(b1-4)GlcNAc(b1-6)GalNAc
How it was run: as §1

[8] = molecular target: Fuc(a1-2)[GalNAc(a1-3)]Gal(b1-4)[Fuc(a1-3)]GlcNAc(b1-3)GalNAc
How it was run: as §1

Fuc(a1-3)GlcNAc = molecular target: Fuc(a1-3)GlcNAc
How it was run: as §1

[9] = molecular target: Fuc(a1-3)[Gal(b1-4)]Glc6S
How it was run: as §1

[10] = molecular target: Fuc(a1-3)[Gal(b1-4)]GlcNAc6S
How it was run: as §1

[11] = molecular target: Fuc(a1-3)[Gal3S(b1-4)]GlcNAc6S
How it was run: as §1

[12] = molecular target: Gal(a1-3)Gal(b1-4)[Fuc(a1-3)]GlcNAc
How it was run: as §1

Gal(b1-3)GalNAc = molecular target: Gal(b1-3)GalNAc
How it was run: as §1

[13] = molecular target: Gal(b1-3)GalNAc(a1-3)[Fuc(a1-2)]Gal(b1-4)Glc
How it was run: as §1

[14] = molecular target: Gal(b1-3)GlcNAc(b1-2)Man(a1-3)[Gal(b1-3)GlcNAc(b1-2)Man(a1-6)]Man(b1-4)GlcNAc(b1-4)GlcNAc
How it was run: as §1

[15] = molecular target: Gal(b1-3)GlcNAc(b1-3)Gal(b1-4)GlcNAc
How it was run: as §1

[16] = molecular target: Gal(b1-3)GlcNAc(b1-3)Gal(b1-4)GlcNAc(b1-2)[Gal(b1-3)GlcNAc(b1-3)Gal(b1-4)GlcNAc(b1-6)]Man(a1-6)[Gal(b1-3)GlcNAc(b1-3)Gal(b1-4)GlcNAc(b1-2)Man(a1-3)]Man(b1-4)GlcNAc(b1-4)[Fuc(a1-6)]GlcNAc
How it was run: as §1

[17] = molecular target: Gal(b1-3)GlcNAc(b1-6)[Gal(b1-3)]GalNAc
How it was run: as §1

Gal(b1-3)GlcNAc6S = molecular target: Gal(b1-3)GlcNAc6S
How it was run: as §1

[18] = molecular target: Gal(b1-3)[Neu5Ac(b2-6)]GalNAc
How it was run: as §1

[19] = molecular target: Gal(b1-4)GlcNAc(b1-2)Man(a1-6)[GlcNAc(b1-2)Man(a1-3)]Man(b1-4)GlcNAc(b1-4)GlcNAc
How it was run: as §1

[20] = molecular target: Gal(b1-4)GlcNAc(b1-3)Gal(b1-4)GlcNAc(b1-3)Gal(b1-4)GlcNAc(b1-2)Man(a1-3)[Gal(b1-4)GlcNAc(b1-3)Gal(b1-4)GlcNAc(b1-3)Gal(b1-4)GlcNAc(b1-2)Man(a1-6)]Man(b1-4)GlcNAc(b1-4)GlcNAc
How it was run: as §1

[21] = molecular target: Gal(b1-4)GlcNAc(b1-3)Gal(b1-4)GlcNAc(b1-3)Gal(b1-4)GlcNAc(b1-3)Gal(b1-4)GlcNAc(b1-2)Man(a1-3)[Gal(b1-4)GlcNAc(b1-3)Gal(b1-4)GlcNAc(b1-3)Gal(b1-4)GlcNAc(b1-3)Gal(b1-4)GlcNAc(b1-2)Man(a1-6)]Man(b1-4)GlcNAc(b1-4)[Fuc(a1-6)]GlcNAc
How it was run: as §1

[22] = molecular target: Gal(b1-4)GlcNAc(b1-3)Gal(b1-4)GlcNAc(b1-3)Gal(b1-4)GlcNAc(b1-3)Gal(b1-4)GlcNAc(b1-2)[Gal(b1-4)GlcNAc(b1-3)Gal(b1-4)GlcNAc(b1-3)Gal(b1-4)GlcNAc(b1-3)Gal(b1-4)GlcNAc(b1-6)]Man(a1-6)[Gal(b1-4)GlcNAc(b1-3)Gal(b1-4)GlcNAc(b1-3)Gal(b1-4)GlcNAc(b1-3)Gal(b1-4)GlcNAc(b1-2)Man(a1-3)]Man(b1-4)GlcNAc(b1-4)[Fuc(a1-6)]GlcNAc
How it was run: as §1

[23] = molecular target: Gal(b1-4)GlcNAc(b1-3)GalNAc
How it was run: as §1

Gal(b1-6)Gal = molecular target: Gal(b1-6)Gal
How it was run: as §1

B1: Agalectin (Anopheles gambiae) (protein)
chain: MSNRPFTAKFPRYPENGDEVFIRGKLKDDAKSFSVNFCLPRPAQVAEHQTPPYIALHFKTIYDERDDTSRVVLNWKNLQWQQEEVLDNYWHVDRSQTFRVVFRLHEDCIKVFVNSVDHPPDYQFPVQLPLDQIESIELWDDVEHVEEISFRYDNGNSY
glycan array binding signal (z-score) [1]: 5.71 | glycan array binding signal (z-score) [2]: 4.19 | glycan array binding signal (z-score) [3]: -0.148 | glycan array binding signal (z-score) [4]: -0.321 | glycan array binding signal (z-score) [5]: -0.769 | glycan array binding signal (z-score) [6]: -0.208 | glycan array binding signal (z-score) [7]: 0.074 | glycan array binding signal (z-score) [8]: -0.12 | glycan array binding signal (z-score) (Fuc(a1-3)GlcNAc): -1.07 | glycan array binding signal (z-score) [9]: -0.632 | glycan array binding signal (z-score) [10]: 0.34 | glycan array binding signal (z-score) [11]: -0.759 | glycan array binding signal (z-score) [12]: -0.066 | glycan array binding signal (z-score) (Gal(b1-3)GalNAc): -0.47 | glycan array binding signal (z-score) [13]: -0.559 | glycan array binding signal (z-score) [14]: 1.66 | glycan array binding signal (z-score) [15]: -0.854 | glycan array binding signal (z-score) [16]: 3.14 | glycan array binding signal (z-score) [17]: -1.37 | glycan array binding signal (z-score) (Gal(b1-3)GlcNAc6S): -1.14 | glycan array binding signal (z-score) [18]: 0.408 | glycan array binding signal (z-score) [19]: -0.688 | glycan array binding signal (z-score) [20]: 2.89 | glycan array binding signal (z-score) [21]: 3.26 | glycan array binding signal (z-score) [22]: -0.07 | glycan array binding signal (z-score) [23]: -0.509 | glycan array binding signal (z-score) (Gal(b1-6)Gal): -1.18
